From PubChem BioAssay (NCATS)
Records with an inconclusive call do not appear. Activity calls are given as the source filed them. Unless noted, calls follow the shape of the dose curve; as a rule, active = well fitted curve in the direction sought with a large enough effect; inconclusive = small, poorly fitted or top-dose-only effect, or another doubt; inactive = no such curve, though single readings can be large; an effect the other way counts as inactive or inconclusive.

Key:
[1] = biological target: Cytochrome P450 3A4 (Homo sapiens) (UniProt P08684); experiment: qHTS Assay for Inhibitors and Substrates of Cytochrome P450 3A4 (AID 884); also: nearly all actives have a fitted effect of over 50% in size
In short: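 Luminescent readout of luciferin produced by CYP3A4 (20 nM) dealkylation of Luciferin-PPXE, 25 uM (its KM). NADPH-driven reaction ran 60 min at RT after 10 min compound preincubation; data scaled to 57 uM ketoconazole as 100% inhibition.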

[2] = Confirmation and Secondary Assay for Modulators of Hemoglobin Beta Chain Splicing at IVS2 654 locus (AID 910);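 also: per-well total GFP intensity by laser scanning cytometry after 2-day treatment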
In short: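 HeLa cells stably carrying EGFP interrupted by mutant beta-globin IVS2-654 intron (CMV-driven) were treated with compound for 2 days at 37C; corrected splicing was scored as total peak GFP intensity per well (488 nm excitation, 500-520 nm emission).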

[3] = Confirmation and Secondary Assay for Modulators of Hemoglobin Beta Chain Splicing at IVS2 705 locus (AID 930);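 also: HeLa cells stably expressing the EGFP-705 splicing reporter; GFP fluorescence per well restored by corrected splicing of the IVS2-705 intron in EGFP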
In short: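 Secondary splice-site specificity test uses HeLa expressing CMV-driven EGFP interrupted by IVS2-705; cells were treated 2 days at 37C with 500 nM antisense PNA as positive control.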

[4] = biological target: Luciferin 4-monooxygenase (Photinus pyralis) (UniProt P08659); experiment: Biochemical firefly luciferase enzyme assay for NPC (AID 624030);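 also: purified P. pyralis luciferase at 10 nM with luciferin and ATP substrate; nearly all actives have a fitted effect of over 70% in size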
In short: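 Counter-screen for direct inhibition of the luciferase enzyme by approved-drug library compounds, run at 10 nM enzyme in 50 mM Tris acetate (final). Luminescence was read within 5 min of enzyme-buffer addition and normalized to PTC124 versus DMSO (0%).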

[5] = S16 Schwann cell PMP22 intronic element beta-lactamase assay (AID 624044; calls by dose curve; also: nearly all actives have a fitted effect of over 15% in size); conditions: S16 rat Schwann cells, PMP22 element beta-lactamase FRET, 24 h; ratio activity, negative = inhibition: at 38.3 µM (top of the series)
In short: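 Beta-lactamase reporter under a PMP22 intronic regulatory element in stable S16 rat Schwann cells; 24 h compound exposure. 460 nm blue signal normalized between DMSO (0%) and potassium clavulanate, with 535 nm FRET tracking viability; curves classed by r2 and response.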

DFO2036 = experiment: qHTS profiling for inhibitors of Plasmodium falciparum proliferation (AID 504749); also: nearly all actives have a fitted effect of over 60% in size; also: potency is read from the fitted curve at half-maximal effect; conditions: P. falciparum in erythrocytes, SYBR Green DNA, 72 h; series mostly up to 28.7 µM
In short: (§1)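 Fluorescence of SYBR Green-bound parasite DNA, read at 485/535 nm, served as the growth measure. Infected erythrocytes were cultured with compound 72 h; artemisinin (0.29 uM) and DMSO wells defined the normalization range.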

W2 = experiment: as above; conditions: P. falciparum in erythrocytes, SYBR Green DNA, 72 h; series mostly up to 28.7 µM
In short: as §1

[6] = S16 Schwann cell viability assay (CellTiter-Glo assay) (AID 624031);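 also: cellular ATP luminescence as a viability measure; nearly all actives have a fitted effect of over 70% in size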
In short: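 This viability control uses native rat S16 Schwann cells grown in DMEM plus 10% FBS. After a 24 h compound treatment at 37 °C, CellTiter-Glo luminescence reports ATP content, scaled against DMSO-treated and cell-free wells.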

[7] = biological target: Ubiquitin carboxyl-terminal hydrolase 1 (Homo sapiens) (UniProt O94782); experiment: Inhibitors of USP1/UAF1: Pilot qHTS (AID 504865);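 also: rhodamine fluorescence freed from ubiquitin-rhodamine substrate followed over time; top concentration of the series differs between compounds; nearly all actives have a fitted effect of over 35% in size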
In short: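 USP1/UAF1 complex at 1 nM preincubated 15 min at room temperature with compound, then Ub-Rho substrate added at 150 nM final. Fluorescence (480/540 nm) read kinetically in 50 mM HEPES pH 7.8, 0.5 mM EDTA, 1 mM TCEP, 0.1 mg/ml BSA, 0.01% Tween-20.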

Measured: Potency

Sequence of Ubiquitin carboxyl-terminal hydrolase 1 (Homo sapiens) (O94782 whole entry, looked up): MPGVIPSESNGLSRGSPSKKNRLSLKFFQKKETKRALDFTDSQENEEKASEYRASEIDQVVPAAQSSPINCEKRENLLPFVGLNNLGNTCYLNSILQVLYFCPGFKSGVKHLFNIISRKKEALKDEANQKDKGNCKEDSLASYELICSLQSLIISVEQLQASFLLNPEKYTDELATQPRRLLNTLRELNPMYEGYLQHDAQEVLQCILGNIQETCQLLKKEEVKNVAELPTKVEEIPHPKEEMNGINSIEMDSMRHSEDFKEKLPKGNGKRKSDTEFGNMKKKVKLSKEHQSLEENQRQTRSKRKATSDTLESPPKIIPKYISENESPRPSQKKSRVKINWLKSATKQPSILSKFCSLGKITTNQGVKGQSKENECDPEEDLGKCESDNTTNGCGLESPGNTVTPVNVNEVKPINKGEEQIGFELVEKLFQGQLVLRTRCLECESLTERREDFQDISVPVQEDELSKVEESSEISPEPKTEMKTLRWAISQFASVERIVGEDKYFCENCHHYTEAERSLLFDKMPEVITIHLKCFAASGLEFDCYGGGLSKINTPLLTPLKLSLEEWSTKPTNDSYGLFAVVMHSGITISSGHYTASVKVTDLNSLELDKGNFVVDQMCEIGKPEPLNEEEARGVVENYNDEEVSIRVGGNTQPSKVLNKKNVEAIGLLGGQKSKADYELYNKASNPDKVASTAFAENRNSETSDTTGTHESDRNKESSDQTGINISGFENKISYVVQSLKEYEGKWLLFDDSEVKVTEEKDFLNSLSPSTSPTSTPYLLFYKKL
Sequence of Cytochrome P450 3A4 (Homo sapiens) (P08684 whole entry, looked up): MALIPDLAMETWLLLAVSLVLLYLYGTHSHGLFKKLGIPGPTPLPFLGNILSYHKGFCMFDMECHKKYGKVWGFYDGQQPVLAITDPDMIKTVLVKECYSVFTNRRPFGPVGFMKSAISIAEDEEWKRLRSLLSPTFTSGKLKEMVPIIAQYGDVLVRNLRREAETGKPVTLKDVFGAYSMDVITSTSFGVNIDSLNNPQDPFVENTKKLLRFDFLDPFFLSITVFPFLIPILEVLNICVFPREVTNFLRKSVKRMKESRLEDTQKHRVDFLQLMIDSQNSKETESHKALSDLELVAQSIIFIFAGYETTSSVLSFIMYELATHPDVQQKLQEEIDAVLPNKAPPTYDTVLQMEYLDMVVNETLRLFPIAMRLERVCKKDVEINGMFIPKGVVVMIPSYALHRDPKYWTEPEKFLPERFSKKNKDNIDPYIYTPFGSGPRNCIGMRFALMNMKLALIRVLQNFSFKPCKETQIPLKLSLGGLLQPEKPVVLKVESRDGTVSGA
Sequence of Luciferin 4-monooxygenase (Photinus pyralis) (P08659 whole entry, looked up): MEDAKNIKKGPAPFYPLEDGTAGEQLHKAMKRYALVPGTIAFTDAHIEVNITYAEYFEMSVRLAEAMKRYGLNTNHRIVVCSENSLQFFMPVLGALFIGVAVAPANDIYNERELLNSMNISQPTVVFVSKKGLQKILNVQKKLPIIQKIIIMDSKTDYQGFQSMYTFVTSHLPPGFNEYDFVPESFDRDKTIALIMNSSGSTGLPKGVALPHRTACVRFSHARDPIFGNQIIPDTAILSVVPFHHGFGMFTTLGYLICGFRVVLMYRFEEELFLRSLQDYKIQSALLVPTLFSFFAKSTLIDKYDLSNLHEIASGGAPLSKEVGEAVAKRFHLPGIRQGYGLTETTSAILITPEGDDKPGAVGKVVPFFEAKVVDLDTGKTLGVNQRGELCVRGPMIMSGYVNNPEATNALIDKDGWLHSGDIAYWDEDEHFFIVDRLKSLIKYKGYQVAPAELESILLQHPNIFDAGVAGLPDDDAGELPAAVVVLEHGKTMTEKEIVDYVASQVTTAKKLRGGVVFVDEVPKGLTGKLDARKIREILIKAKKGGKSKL

COc1cccc(OC)c1C(=O)NC1C(=O)N2C1SC(C)(C)C2C(=O)O (centres undefined)
not listed: [6] | [7]
inactive: all other assays above

NC(=O)NC(CCC(=O)O)C(=O)O (centres undefined)
inactive: [4] | [6] | [5] | DFO2036 | W2

CCCCCCCCCCCCCCCC(=O)OC[C@H](O)[C@H]1OC[C@@H](O)[C@@H]1O
inactive: [7] | [4] | [6] | [5] | W2

CC(O)C1CCC2C3CCC4CC(O)CCC4(C)C3CCC12C (centres undefined)
inactive: [4] | [6] | [5] | DFO2036 | W2

C[C@H]1[C@@H](OC(=O)CCC(=O)O)OC2OC3(C)CC[C@H]4[C@H](C)CC[C@@H]1[C@@]24OO3 (some centres undefined)
active: DFO2036 3.5 nM | W2 1.9 nM
inactive: [7] | [4] | [5]

C[C@@H]1C(SC2Cn3cnc[n+]3C2)=C(C(=O)[O-])N2C(=O)[C@H]([C@@H](C)O)[C@@H]12 (some centres undefined)
inactive: [7] | [4] | [6] | W2

CC1(C)OC[C@@H]2O[C@@]3(C(=O)O)OC(C)(C)O[C@@H]3[C@@H]2O1
inactive: [7] | [6]

Cc1ccccc1N1C(=O)c2cc(N)ccc2N/C1=C\F
inactive: [7] | [4] | DFO2036

O=C1NC(=O)C2C3C=CC(C3)C12 (centres undefined)
inactive: [7] | [4] | [5] | W2

CC(=O)N[C@H]1[C@H](O[C@@H]2c3ccc(c(Cl)c3)Oc3cc4cc(c3O[C@@H]3O[C@H](CO)[C@@H](O)[C@H](O)C3C)Oc3ccc(cc3Cl)C[C@H]3NC(=O)[C@@H](N)c5ccc(O)c(c5)Oc5cc(O)cc(c5)[C@H](NC3=O)C(=O)N[C@H]4C(=O)N[C@H]3C(=O)N[C@@H]2C(=O)N[C@@H](C(=O)O)c2cc(O)cc(O[C@H]4O[C@H](CO)[C@@H](O)C(O)[C@@H]4O)c2-c2cc3ccc2O)O[C@H](CO)[C@@H](O)[C@@H]1O (some centres undefined)
inactive: [6] | [5] | DFO2036 | W2

OCC1O[C@H](O[C@H]2C(O)C(O)C(O)O[C@@H]2CO)C(O)C(O)C1O (some centres undefined)
not listed: [4] | [5] | DFO2036
inactive: all other assays above

O=C1C(I)=CC(=C(c2cc(I)c(O)c(I)c2)c2ccccc2C(=O)O)C=C1I
inactive: [6] | [5] | DFO2036 | W2

NC(=O)C1CC2(NC(=O)NC2=O)c2cc(F)ccc2O1 (centres undefined)
inactive: [7] | [4] | [6] | DFO2036 | W2

O=[N+]([O-])O[C@H]1CO[C@H]2[C@@H]1OC[C@H]2O
inactive: [7] | [4] | [6] | W2

NC[C@@H]1O[C@H](OC2[C@@H](CO)O[C@@H](OC3[C@H](O)[C@H](N)C[C@H](N)[C@H]3OC3O[C@H](CO)[C@@H](O)[C@H](O)[C@@H]3N)[C@H]2O)C(N)[C@H](O)[C@@H]1O (some centres undefined)
inactive: [4] | [6] | [5] | W2

OCC1O[C@@H](O[C@@H]2C(CO)OC(O)C(O)C2O)C(O)C(O)C1O (some centres undefined)
inactive: [7] | [4] | [6] | [5] | W2

CCCCC(=O)OCC(=O)[C@]1(O)Cc2c(O)c3c(c(O)c2[C@H](OC2CC(NC(=O)C(F)(F)F)C(O)C(C)O2)C1)C(=O)c1c(OC)cccc1C3=O (some centres undefined)
active: DFO2036 2510 nM | W2 1510 nM
inactive: [4]

C[n+]1c2cc(N)ccc2cc2ccc(N)cc21
inactive: [4] | [5]
active: DFO2036 355 nM | W2 757 nM

CN1[C@@H]2CC[C@@H]1CC(OC(=O)[C@H](CO)c1ccccc1)C2 (some centres undefined)
inactive: [4] | [6] | [5] | W2

CCCCCCCCCCCCCCCC(=O)OCC(COP(=O)(O)OCC[N+](C)(C)C)OC(=O)CCCCCCCCCCCCCCC (centres undefined)
inactive: [7] | [6] | [5] | W2

CC[C@@]1(O)C[C@H](O[C@H]2C[C@@H](N(C)C)[C@@H](O[C@H]3C[C@@H](O)[C@@H](O[C@H]4CCC(=O)[C@@H](C)O4)[C@@H](C)O3)[C@@H](C)O2)c2c(cc3c(c2O)C(=O)c2c(O)cccc2C3=O)[C@H]1C(=O)OC
inactive: [4]
active: DFO2036 178 nM | W2 151 nM

OCCOC[C@H]1O[C@H](OCCO)[C@H](OCCO)[C@@H](OCCO)[C@@H]1OCCO (tested in a mixture with another compound)
inactive: [7] | [4] | [6] | DFO2036 | W2

CNC1C(O)C(OC2C(N)CC(N)C(OC3OC(CN)=CCC3N)C2O)OCC1(C)O (centres undefined)
inactive: [4] | W2

O=C1[C@@H]2C[C@@H]3C[C@H]1C[C@@](O)(C3)C2
inactive: [4] | [6] | [5] | DFO2036 | W2

CC1(C)SC2C(NC(=O)C(C(=O)O)c3ccccc3)C(=O)N2C1C(=O)O (centres undefined)
not listed: [4] | [7]
inactive: all other assays above
